Source: PubChem BioAssay (NCATS)
Results filed as inconclusive are left out. Active and inactive are the calls of the source. Calls follow the shape of the full dose curve.

Assay: Primary qHTS for inhibitors of SARS-S pseudo-typed particle cell entry (AID 1479145); also: nearly all actives have a fitted effect of over 45% in size
Conditions: SARS-S pseudotyped particle cell entry, luciferase reporter; series mostly up to 57.1 µM; activity change, negative = inhibition: at the top concentration
% is scaled to controls: 0 for no effect and ±100 for the full control effect.

SMILES	activity change, negative = inhibition	outcome
CC[N+](CC)(CCNC(=O)C(=O)NCC[N+](CC)(CC)Cc1ccccc1Cl)Cc1ccccc1Cl	-23.6% (inactive)	–
CC(=O)Nc1c(I)cc(I)c(C(=O)O)c1I	-26.4% (inactive)	–
CCOc1ccc(NC(=O)CC(C)O)cc1 (stereo not drawn)	-17.3% (inactive)	–
C/C(=N\O)[C@@H](C)NCC(C)(C)CN[C@H](C)/C(C)=N/O	–	inactive
CCCc1ccc(OCC(=O)N2CCN(C(=O)COc3ccc(CCC)cc3OC)CC2)c(OC)c1	-5.74% (inactive)	–
CC(=O)N(CC(O)CO)c1c(I)c(C(=O)NCCO)c(I)c(C(=O)NCC(O)CO)c1I (stereo not drawn)	–	inactive
Nc1ccc(S(=O)(=O)NC(=O)c2ccccc2)cc1	-0.783% (inactive)	–
CO[C@@]1(NC(=O)C(C(=O)O)c2ccc(O)cc2)C(=O)N2C(C(=O)O)=C(CSc3nnnn3C)CO[C@@H]21 (stereo partly drawn)	–	inactive
Clc1cccc(C(c2ccc3nc[nH]c3c2)n2ccnc2)c1 (stereo not drawn)	–	inactive
Cc1ncc(CO)c(CO)c1O	-4.29% (inactive)	–
CC(=O)OCC(=O)[C@@]1(O)CC[C@H]2[C@@H]3CCC4=CC(=O)CC[C@]4(C)[C@H]3C(=O)C[C@@]21C	-4.54% (inactive)	–
CCn1cc(C(=O)O)c(=O)c2cc(F)c(N3CCNC(C)C3)c(F)c21 (stereo not drawn)	-68% (inactive)	–
O=C(COCCOCCOCC(=O)Nc1c(I)cc(I)c(C(=O)O)c1I)Nc1c(I)cc(I)c(C(=O)O)c1I	-1.3% (inactive)	–
C[N+](C)(C)CCOC(N)=O	-16% (inactive)	–
CC(C)Cn1cnc2c(N)nc3ccccc3c21	3.58% [at 26.4 µM] (inactive)	–
Nc1nc(/C(=C/CC(=O)O)C(=O)N[C@@H]2C(=O)N3C(C(=O)O)=CCS[C@H]23)cs1	-19.1% (inactive)	–
O=c1oc2ccccc2c(O)c1Cc1c(O)c2ccccc2oc1=O	-2.6% (inactive)	–
CC(=O)CC(c1ccc([N+](=O)[O-])cc1)c1c(O)c2ccccc2oc1=O (stereo not drawn)	-7.99% (inactive)	–
CC(=O)[C@@]1(O)CC[C@H]2[C@@H]3C[C@H](C)C4=CC(=O)C=C[C@]4(C)[C@@]3(F)[C@@H](O)C[C@@]21C	–	inactive

SMILES	activity change, negative = inhibition	outcome
N[C@@H](Cc1cc(I)c(Oc2ccc(O)c(I)c2)c(I)c1)C(=O)O	–	inactive
C[C@](O)(CS(=O)(=O)c1ccc(F)cc1)C(=O)Nc1ccc(C#N)c(C(F)(F)F)c1	–	inactive
CC1(C)O[C@@H]2C[C@H]3[C@@H]4CCC5=CC(=O)C=C[C@]5(C)[C@@H]4[C@@H](O)C[C@]3(C)[C@]2(C(=O)CO)O1	–	inactive
CN(C)CCN(Cc1ccsc1)c1ccccn1	-6.18% (inactive)	–
CCOC(=O)[C@H](CCc1ccccc1)N[C@H]1CCCN2CCC[C@@H](C(=O)O)N2C1=O	-11% (inactive)	–
CC(C)=CCC/C(C)=C/CO	–	inactive
CCCCCCCCCCCCOCCO	-24% (inactive)	–
COCCOC(=O)C1=C(C)NC(C)=C(C(=O)OC(C)C)C1c1cccc([N+](=O)[O-])c1 (stereo not drawn)	-29.8% (inactive)	–
CCN(CC)CCNC(=O)c1ccc(N)cc1	-16.4% (inactive)	–
NC(N)=NC(=O)Cc1c(Cl)cccc1Cl	-14.4% (inactive)	–
Nc1ccn([C@@H]2CS[C@H](CO)O2)c(=O)n1	-31.4% [at 114 µM] (inactive)	–
O=S(=O)(O)c1ccc2nc(-c3ccccc3)[nH]c2c1	–	inactive
C[N+]1(C)CCCC(OC(=O)C(O)(c2ccccc2)c2ccccc2)C1 (stereo not drawn)	-18.9% (inactive)	–
CN=C(NC#N)NCCSCc1nc[nH]c1C	-4.19% (inactive)	–
CCc1cc(C(N)=S)ccn1	–	inactive
Nc1ccc(S(=O)(=O)Nc2ccccn2)cc1	–	inactive
CC(CSC(=O)c1ccccc1)C(=O)N1C[C@@H](Sc2ccccc2)C[C@H]1C(=O)O (stereo partly drawn)	–	inactive [at 26.4 µM]
COc1ccc(NS(=O)(=O)c2ccc(N)cc2)nn1	-31.2% (inactive)	–
Cc1oc(=O)oc1CN1CCN(c2cc3c(cc2F)c(=O)c(C(=O)O)c2n3C(C)S2)CC1 (stereo not drawn)	-25.6% (inactive)	–
